Values joined by “and” are separate entries in the source; they are usually repeats but may differ in a detail not shown here. Identical values can stand only once. Screen size: about 5,500 compounds; about 2,000 (36%) were called active. Inconclusive results (about 18%) are left out. Rule as the data show it: active = normalized growth mostly below about 0.91 (no sharp cut-off); inconclusive = no clear call, values can overlap the other calls; inactive = mostly above about 0.92. This is one part of the list.
Experiment: chemical genetic growth profiling, strain panel (AID 1159580);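 also: tested at 20 µM; growth read once vehicle control cultures reached saturation at 30 °C; 1 = growth at the plate median or of vehicle wells; lower values mean less growth of the strain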
Conditions: growth OD

Measured: normalized growth

C[N+]1(CCCCC[N+]2(C)CCCC2)CCCC1
inactive: S. cerevisiae deletion strains, locus YJR043C, strain POL32, stronger effect = lower value 1.01 | S. cerevisiae deletion strains, locus YJR075W, strain HOC1, stronger effect = lower value 1.02 and 0.994 | S. cerevisiae deletion strains, locus YKL009W, strain mrt4, stronger effect = lower value 1.04 | S. cerevisiae deletion strains, locus YKL068W, stronger effect = lower value 1.01 | S. cerevisiae deletion strains, locus YKL085W, strain MDH1 (second series), stronger effect = lower value 1.01 | S. cerevisiae deletion strains, locus YKL085W, strain MDH1, stronger effect = lower value 1.01 | S. cerevisiae deletion strains, locus YKL160W, strain elf1, stronger effect = lower value 1.01 | S. cerevisiae deletion strains, locus YKL190W, strain CNB1, stronger effect = lower value 1.01 | S. cerevisiae deletion strains, locus YKR001C, strain vps1, stronger effect = lower value 1.01 | S. cerevisiae deletion strains, locus YKR026C, strain gcn3, stronger effect = lower value 1 | S. cerevisiae deletion strains, locus YKR091W, strain srl3, stronger effect = lower value 1 | S. cerevisiae deletion strains, locus YLL001W, strain dnm1, stronger effect = lower value 1 | S. cerevisiae deletion strains, locus YLL026W, stronger effect = lower value 0.992 | S. cerevisiae deletion strains, locus YLL041C, strain sdh2, stronger effect = lower value 0.999 | S. cerevisiae deletion strains, locus YLR027C, strain aat2, stronger effect = lower value 0.992 | S. cerevisiae deletion strains, locus YLR039C, strain RIC1, stronger effect = lower value 1.02 | S. cerevisiae deletion strains, locus YLR058C, strain SHM2, stronger effect = lower value 1.01 | S. cerevisiae deletion strains, locus YLR102C, strain apc9, stronger effect = lower value 1.02 | S. cerevisiae deletion strains, locus YLR221C, strain rsa3, stronger effect = lower value 1 | S. cerevisiae deletion strains, locus YLR258W, strain gsy2, stronger effect = lower value 0.998 | S. cerevisiae deletion strains, locus YLR262C, strain YPT6 (second series), stronger effect = lower value 1.03 | S. cerevisiae deletion strains, locus YLR262C, strain YPT6, stronger effect = lower value 1.03 | S. cerevisiae deletion strains, locus YLR268W, strain sec22, stronger effect = lower value 1.03 | S. cerevisiae deletion strains, locus YLR320W, strain mms22, stronger effect = lower value 0.993 | S. cerevisiae deletion strains, locus YLR330W, strain CHS5, stronger effect = lower value 1 | S. cerevisiae deletion strains, locus YLR342W, strain FKS1 (second series), stronger effect = lower value 1.01 | S. cerevisiae deletion strains, locus YLR342W, strain FKS1, stronger effect = lower value 0.995 | S. cerevisiae deletion strains, locus YLR357W, strain rsc2, stronger effect = lower value 0.963 | S. cerevisiae deletion strains, locus YLR370C, strain arc18, stronger effect = lower value 1 | S. cerevisiae deletion strains, locus YLR371W, strain rom2, stronger effect = lower value 1.03 | S. cerevisiae deletion strains, locus YLR384C, strain iki3, stronger effect = lower value 0.992 | S. cerevisiae deletion strains, locus YLR418C, strain cdc73, stronger effect = lower value 1.02 | S. cerevisiae deletion strains, locus YML016C, strain PPZ1, stronger effect = lower value 1.01 | S. cerevisiae deletion strains, locus YML032C, strain rad52, stronger effect = lower value 1.03 | S. cerevisiae deletion strains, locus YML120C, strain ndi1, stronger effect = lower value 0.99 | S. cerevisiae deletion strains, locus YML124C, strain tub3, stronger effect = lower value 1.02 | S. cerevisiae deletion strains, locus YMR058W, strain fet3, stronger effect = lower value 0.999 | S. cerevisiae deletion strains, locus YMR078C, strain ctf18, stronger effect = lower value 1.03 | S. cerevisiae deletion strains, locus YMR125W, strain sto1, stronger effect = lower value 0.979 | S. cerevisiae deletion strains, locus YMR129W, stronger effect = lower value 0.999 | S. cerevisiae deletion strains, locus YMR205C, strain PFK2, stronger effect = lower value 1.01 | S. cerevisiae deletion strains, locus YMR223W, strain ubp8, stronger effect = lower value 1 | S. cerevisiae deletion strains, locus YMR231W, strain pep5, stronger effect = lower value 0.993 | S. cerevisiae deletion strains, locus YMR263W, strain SAP30, stronger effect = lower value 1.01 | S. cerevisiae deletion strains, locus YMR307W, strain GAS1, stronger effect = lower value 1 and 1.02 | S. cerevisiae deletion strains, locus YNL067W, strain RPL9B, stronger effect = lower value 1.02 | S. cerevisiae deletion strains, locus YNL071W, strain lat1, stronger effect = lower value 0.997 | S. cerevisiae deletion strains, locus YNL128W, strain TEP1, stronger effect = lower value 1.01 | S. cerevisiae deletion strains, locus YNL153C, strain GIM3, stronger effect = lower value 1.01 and 1.02 | S. cerevisiae deletion strains, locus YNL175C, strain NOP13, stronger effect = lower value 0.993 | S. cerevisiae deletion strains, locus YNL197C, strain WHI3, stronger effect = lower value 0.982 | S. cerevisiae deletion strains, locus YNL209W, strain ssb2, stronger effect = lower value 0.995 | S. cerevisiae deletion strains, locus YNL224C, strain SQS1, stronger effect = lower value 0.988 | S. cerevisiae deletion strains, locus YNL233W, strain BNI4, stronger effect = lower value 1.01 | S. cerevisiae deletion strains, locus YNL248C, strain rpa49, stronger effect = lower value 0.996 | S. cerevisiae deletion strains, locus YNL250W, strain rad50, stronger effect = lower value 1.02 | S. cerevisiae deletion strains, locus YNL271C, strain bni1, stronger effect = lower value 1.01 | S. cerevisiae deletion strains, locus YNL298W, strain CLA4, stronger effect = lower value 1.02 | S. cerevisiae deletion strains, locus YNL307C, strain MCK1, stronger effect = lower value 1.03 | S. cerevisiae deletion strains, locus YNL322C, strain KRE1 (second series), stronger effect = lower value 0.998 | S. cerevisiae deletion strains, locus YNL322C, strain KRE1, stronger effect = lower value 1 | S. cerevisiae deletion strains, locus YNR049C, strain mso1, stronger effect = lower value 0.994 | S. cerevisiae deletion strains, locus YNR052C, strain pop2, stronger effect = lower value 1.02 | S. cerevisiae deletion strains, locus YOL006C, strain TOP1, stronger effect = lower value 1.04 | S. cerevisiae deletion strains, locus YOL012C, strain htz1 1.04 | S. cerevisiae deletion strains, locus YOL147C, strain pex11, stronger effect = lower value 1.02 | S. cerevisiae deletion strains, locus YOR001W, strain rrp6, stronger effect = lower value 0.995 | S. cerevisiae deletion strains, locus YOR061W, strain CKA2, stronger effect = lower value 1.01 | S. cerevisiae deletion strains, locus YOR069W, strain VPS5, stronger effect = lower value 1 | S. cerevisiae deletion strains, locus YOR070C, strain gyp1, stronger effect = lower value 0.998 | S. cerevisiae deletion strains, locus YOR080W, strain dia2, stronger effect = lower value 0.987 | S. cerevisiae deletion strains, locus YOR083W, strain WHI5 (second series), stronger effect = lower value 1.01 | S. cerevisiae deletion strains, locus YOR083W, strain WHI5, stronger effect = lower value 0.993 | S. cerevisiae deletion strains, locus YOR106W, strain vam3, stronger effect = lower value 1.01 | S. cerevisiae deletion strains, locus YOR136W, strain idh2, stronger effect = lower value 1.01 | S. cerevisiae deletion strains, locus YOR144C, strain elg1, stronger effect = lower value 1.02 | S. cerevisiae deletion strains, locus YOR184W, strain ser1, stronger effect = lower value 1.03 | S. cerevisiae deletion strains, locus YOR265W, strain rbl2, stronger effect = lower value 0.994 | S. cerevisiae deletion strains, locus YOR270C, strain vph1, stronger effect = lower value 1.02 | S. cerevisiae deletion strains, locus YOR290C, strain snf2, stronger effect = lower value 0.996 | S. cerevisiae deletion strains, locus YOR316C, strain cot1, stronger effect = lower value 1.01 | S. cerevisiae deletion strains, locus YPL051W, strain arl3, stronger effect = lower value 0.999 | S. cerevisiae deletion strains, locus YPL055C, strain LGE1, stronger effect = lower value 1.03 | S. cerevisiae deletion strains, locus YPL078C, strain atp4, stronger effect = lower value 0.997 | S. cerevisiae deletion strains, locus YPL106C, strain sse1, stronger effect = lower value 0.985 | S. cerevisiae deletion strains, locus YPL240C, strain hsp82, stronger effect = lower value 0.982 | S. cerevisiae deletion strains, locus YPL241C, strain CIN2, stronger effect = lower value 1.01 and 0.991 | S. cerevisiae deletion strains, locus YPR119W, strain clb2, stronger effect = lower value 1.02 | S. cerevisiae deletion strains, locus YPR141C, strain kar3, stronger effect = lower value 1.01 | S. cerevisiae deletion strains, locus YPR163C, strain tif3, stronger effect = lower value 1.02 | S. cerevisiae deletion strains, locus YPR167C, strain met16, stronger effect = lower value 1.01 | S. cerevisiae deletion strains, strain wtn01, stronger effect = lower value 1.01 | S. cerevisiae strains, strain wild type, stronger effect = lower value 1.01

From PubChem BioAssay AID1159580 (chemical genetic matrix, 2015)
